# According to PubChem BioAssay AID624404 (Broad Institute, 2012):
# The whole screen tested about 1,800 compounds, of which about 710 (39%) were called active. About 28% were inconclusive and are not listed.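 Rule for the calls: active = luciferase signal rise whose fitted curve crosses a set activity limit at or below the top valid tested dose; inconclusive = flat fit with 30 to 70% rise, or poor fit; inactive = signal falling, flat within 30%, or crossing above top dose.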 Only a sample is shown. Entries with a potency or affinity are not part of this list.
# Test: reporter signal increase, D54 LucT cells – cell-based, luminescence, cherry pick, counter-screen for N-linked glycosylation inhibitor project, dose response (AID 624404);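 note: 0% = median neutral control signal and 100% = twice that signal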
# Settings: D54 LucT luciferase reporter counterscreen, 24 h; series mostly up to 19.5 µM; activity increase (luciferase signal): at the top concentration
row,SMILES,activity increase (luciferase signal)
1,O=C(CSc1ncnc2nc[nH]c12)c1ccc([N+](=O)[O-])cc1,-6.76% (inactive)
2,COc1cc(C(=O)OCC(=O)c2cc(C)n(C)c2C)cc(OC)c1OC,13.5% (inactive)
3,COc1cc(COCC(O)CN2CCN(CCN3C(=O)c4cccc5cccc(c45)C3=O)CC2)cc(OC)c1OC (configuration not stated),-1.72% (inactive)
4,C=CCOc1ccc2nc(NC(=O)OC)[nH]c2c1,11.3% (inactive)
5,Cc1noc2ncnc(Sc3ccccc3Cl)c12,39.8% (inactive)
6,CCc1nn2c(N(C)CCO)cc(C)nc2c1-c1ccc(F)cc1,3.57% (inactive)
7,OC1CCCN(Cc2c3ccccc3cc3ccccc23)C1 (configuration not stated),36% (inactive)
8,CN(C)CCNC(=O)c1cccc2nc3c(ccc4ccccc43)nc12,34.8% (inactive)
9,CCOC(=O)c1cnc2c(C)cc(C)cc2c1NCCCN1CCOCC1,34.1% (inactive)
10,CCOC(=O)c1cc2sccc2n1CC(=O)N1CCc2ccccc21,38.1% (inactive)
11,COc1cc(-c2noc(C)c2/C=C/c2ccc(N)cc2)cc(OC)c1OC,4.57% (inactive)
12,Cc1ccc(Nc2nnc(SCC(=O)Nc3ncc(S(=O)(=O)c4ccc([N+](=O)[O-])cc4)s3)s2)cc1,35.6% (inactive)
13,CCOC(=O)c1c(C)oc2c(F)c(F)c(F)c(F)c2c1=O,-70.7% (inactive)
14,CCOc1ccc2c(c1)C(=NNC(=O)c1ccncc1)c1cc(OCC)ccc1-2,-20.8% (inactive)
15,CNc1ccc(Br)cc(C(=O)/C=C/c2cccc(OC)c2OC)c1=O,17.9% (inactive)
16,CCN(CC)C(=O)CSc1nc2c(sc(=S)n2-c2ccccc2)c(=O)n1Cc1ccco1,-39.3% (inactive)
17,COc1ccc(C(=O)CSc2nn3c(=O)c(C(C)(C)C)nnc3s2)cc1,22.2% (inactive)
18,COC(=O)c1ccc2c(=O)n(Cc3ccco3)c(SCC(=O)Nc3cc(C)on3)nc2c1,-15.7% (inactive)
19,CCOC(=O)c1ccc(/C=C2/C=C(c3ccccc3)N(c3ccc(Cl)c(C(=O)O)c3)C2=O)cc1,-17% (inactive)
20,Cc1ccc(Cl)cc1N1CCN(S(=O)(=O)c2ccc(-c3ccc(=O)[nH]n3)o2)CC1,30.2% (inactive)
21,Cn1c(N)c(C(=O)COC(=O)c2cc(S(=O)(=O)N3CCOCC3)ccc2F)c(=O)n(C)c1=O,4.76% (inactive)
22,CCCn1c(=N)n(CC(=O)c2ccc([N+](=O)[O-])cc2)c2ccccc21,58.5% (inactive)
